Records with an inconclusive call do not appear. Unmarked numbers belong to inactive results. The call rests on the fitted dose curve; in most records, active means well fitted inhibition curve with a large enough effect; inconclusive means small, poorly fitted or top-dose-only effect; inactive means flat fitted curve, though single readings scatter.
What follows are compounds tested against Calcium and integrin-binding protein 1 (Homo sapiens) (UniProt Q99828) (assay: Primary qHTS for Identification of Calcium Integrin Binding Protein 1 (CIB1) Competitor (AID 1508620; further: top concentration of the series differs between compounds)). Conditions: CIB1-GST / FITC-alphaIIb peptide fluorescence polarization; series mostly up to 114 µM; activity change, negative = inhibition: at the top concentration.
Summary of the method: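 Fluorescence polarization competition: GST-tagged CIB1 (1 uM final) preincubated with compound 15 min at room temperature, then FITC-labelled alphaIIb peptide (100 nM final) added. After 15 min at room temperature, polarization read at Ex 480/Em 540.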
On the % scale 0 is the no-effect control and ±100 the full control effect.

Chain of Calcium and integrin-binding protein 1 (Homo sapiens) (Q99828 whole entry, looked up): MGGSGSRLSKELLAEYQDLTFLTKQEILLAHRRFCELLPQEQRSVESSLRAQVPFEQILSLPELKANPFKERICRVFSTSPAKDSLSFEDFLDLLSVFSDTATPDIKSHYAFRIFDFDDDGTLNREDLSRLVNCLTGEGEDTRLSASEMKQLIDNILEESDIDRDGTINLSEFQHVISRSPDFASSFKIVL

Compound | activity change, negative = inhibition [%]
Cc1cc(C)c2c(c1)C(N(Cc1cc(C(F)(F)F)cc(C(F)(F)F)c1)c1nnn(C)n1)CCCN2CC1CCC(C(=O)O)CC1 (stereo unspecified) | 2.61
CC[C@H](C(=O)Nc1ccccc1N1CCCC1)c1ccccc1 | -0.207
O=C(Nc1ccccc1Cl)c1cnc2ccc(C3CCNCC3)cn12 | -1.46
COc1ccc2nccc(C(=O)CC[C@@H]3CCN(CC#Cc4cc(F)cc(F)c4F)C[C@@H]3C(=O)O)c2c1 | -5.01
C=C1/C(=C/C=C2\CCC[C@]3(C)[C@@H]([C@@H](C)OCCC(O)(CC)CC)CC[C@@H]23)C[C@@H](O)C[C@@H]1O | -3.43
COc1cccc(N2CCN(C3=Nc4c(F)cccc4[C@H](CC(=O)O)N3c3cc(C(F)(F)F)ccc3OC)CC2)c1 | -13.4
